The values below come from PubChem BioAssay (Tox21).

Records with an inconclusive call do not appear. Entries that show only a call come without a potency. Unmarked numbers belong to inactive results. Active and inactive are the calls of the source. Calls come from the whole dose curve; as a rule, active = well fitted activation curve with a large enough effect in the repeat runs; inconclusive = weak or mixed curves; inactive = flat fitted curve, though single readings scatter.
Potency is the fitted concentration of half-maximal effect.

The experiment is described as follows: A CellTox Green Cytotoxicity Assay to monitor cytotoxicity in HepG2 cells - 32 hour (AID 1224883). Note: nearly all actives have a fitted effect of over 50% in size. The note with it: CellTox Green fluorescence; series mostly up to 76.8 µM. An excerpt:
National Center for Advancing Translational Sciences [NCATS]
NIH Chemical Genomics Center [NCGC]
U.S. Environmental Protection Agency [EPA]
National Institutes of Environmental Health Sciences [NIEHS]
National Toxicology Program [NTP]
Cell-based models are critical for drug discovery. Determining the natural cytotoxic effects resulting from test compounds is an essential research activity. A CellTox Green Cytotoxicity Assay to monitor cytotoxicity in real time of continues cell culture during 40 hours of the compound treatment was used to screen Tox21 10K library compounds in HepG2 cells. CellTox Green Cytotoxicity Assay is a nonlytic, homogeneous, biofluorescent method to measure cytotoxicity in cell culture after experimental manipulation. The assay system uses a proprietary asymmetric cyanine dye that is excluded from viable cells but preferentially stains the dead cell's DNA. […] Viable cells produce no appreciable increases in fluorescence. Therefore, the fluorescence signal produced by the binding interaction with dead cell DNA is proportional to cytotoxicity.
The mixture of HepG2 cell suspension and reagents were dispensed at 600cells/6 ul/well in 1536-well tissue culture treated black solid bottom plates using a Multidrop dispenser. After the assay plates were incubated at a 37 C/5% CO2 incubator for 5 hours, 23 nL of compounds dissolved in DMSO, positive and negative controls was transferred to the assay plate by a pintool work station. The plates were incubated at 37 C for 40 hours. The fluorescence intensity were measured at 0h, 8h, 16h, 24h, 32h and 40h time points using ViewLux plate reader during compound treatment.
Regarding `O=C1OC(=O)C2CC=CCC12` (stereo not given), the Potency entry is “inactive”.

As for `CC1(C)CC(O)CC(C)(C)N1[O]`, the Potency entry is “inactive”.

Regarding `CCCCCCCCCC(C)C=O` (stereo not given), the Potency was 21.9 µM (active).

Regarding `CCC(C)CCCC(C)(C)O` (stereo not given), the Potency entry is “inactive”.

As for `CCC(CC)C(=O)O`, the Potency entry was “inactive”.

As to `O=C(O)c1cccnc1Nc1cccc(C(F)(F)F)c1`, the Potency entry is “inactive”.

Regarding `Cc1cc(C)n(CO)n1`, the Potency result was “inactive”.

In the case of `CC(CCl)OC(C)CCl` (stereo not given), the Potency entry is “inactive”.

`O=C(O)c1cc(C(=O)O)cc([N+](=O)[O-])c1`: the Potency result was “inactive”.

For the compound `N#CCCCC(C#N)CCC#N` (stereo not given), the Potency result was “inactive”.

Regarding `CO[C@@H]1COCC[C@@H]1N[C@@H]1CC[C@@](C(=O)N2CCc3ncc(C(F)(F)F)cc3C2)(C(C)C)C1`, the Potency entry was “inactive”.

Regarding `Cc1cc(SC2=C(O)C[C@@](CCc3ccc(N)cc3)(C(C)C)OC2=O)c(C(C)(C)C)cc1CO`, the Potency entry was “inactive”.

In the case of `Clc1cccc(C(c2ccc3nc[nH]c3c2)n2ccnc2)c1` (stereo not given), the Potency result is “inactive”.

Consider `CC1=CC(=C(c2ccc(N)cc2)c2ccc(N)cc2)C=CC1=N`, for which the cytotoxicity increase is 0.891% [at 6.97 µM].

For `CCCCCCCCC(=O)OCC(C)OC(=O)CCCCCCCC` (stereo not given), the Potency result was “inactive”.

Take `O=C1C=CCCC1`: the Potency result is “inactive”.

Take `O=C(OC1C[C@H]2CC[C@@H](C1)[N+]21CCCC1)C(O)(c1ccccc1)c1ccccc1` (stereo not given in full): the Potency entry is “inactive”.

With `CC[C@H](NC(C)C)[C@H](O)c1ccc(O)c2[nH]c(=O)ccc12`, the Potency result was “inactive”.

As for `CCCCCCCCCCCC(=O)OCC`, the Potency entry is “inactive”.

For the compound `O=P(c1ccccc1)(c1ccccc1)c1ccccc1`, the Potency entry was “inactive”.

For `CC(CC(C#N)(c1ccccc1)C(C)C)N(C)C` (stereo not given), the Potency result is “inactive”.

Take `C[C@H](N)C(=O)N[C@@H](C)C(=O)NC1[C@H]2CN(c3nc4c(cc3F)c(=O)c(C(=O)O)cn4-c3ccc(F)cc3F)C[C@@H]12` (stereo not given in full): the Potency result is “inactive”.

As to `OCCOc1cccc(OCCO)c1`, the Potency result is “inactive”.

In the case of `O=C(O)c1ccc2c(c1)nc(C(=O)NC1CCN(C3CC3)CC1)n2Cc1cc(-c2ccc(Cl)s2)on1`, the cytotoxicity increase was -6.61% [at 15.8 µM].

Consider `O=C1c2ccccc2C(=O)C1c1ccc2ccccc2n1`, for which the Potency entry is “inactive”.

In the case of `Nc1ccccc1Nc1ccccc1`, the Potency entry is “inactive”.

In the case of `CCCCCCCCNC`, the Potency entry was “inactive”.

Take `CC(C)(C(=O)O)c1ccc(C(O)CCCN2CCC(C(O)(c3ccccc3)c3ccccc3)CC2)cc1` (stereo not given): the Potency entry is “inactive”.

On to `C[C@@H](O)[C@H]1C(=O)N2C(C(=O)O)=C(S[C@@H]3CN[C@H](CNS(N)(=O)=O)C3)[C@H](C)[C@H]12`, for which the Potency result is “inactive”.

With `FC(F)(Cl)C(F)(Cl)Cl`, the Potency result is “inactive”.

Consider `COc1ccc(C(=O)c2ccc(C)cc2)c(O)c1`, for which the Potency result was “inactive”.

Consider `Nc1ncnc2c1ncn2[C@@H]1O[C@H](CO)[C@@H](O)[C@H]1O`, for which the Potency result is “inactive”.

On to `CC1(C)C(=O)NC(=O)N1CO`, for which the Potency entry was “inactive”.

Regarding `C=CC(O)CCCCC` (stereo not given), the Potency result is “inactive”.

On to `Oc1ccc(Oc2ccccc2)cc1`, for which the Potency was 36.9 µM (active).

Consider `CCc1c(C)[nH]c2c1C(=O)C(CN1CCOCC1)CC2` (stereo not given), for which the Potency entry was “inactive”.

In the case of `CC(=O)Nc1cccc(N)c1`, the Potency result is “inactive”.

Consider `O=S(=O)(O)c1cc(Cl)c(Cl)cc1Cl`, for which the Potency result is “inactive”.

Consider `Cc1ccc(NC=O)c(C)c1`, for which the Potency result is “inactive”.

On to `OCCCO`, for which the Potency result is “inactive”.
